The supplement of paper PMC10849652
About 7,900 targets were measured; listed, in parts, are those with a hit and a random draw of the rest. About 0.6% of all pairs of compound and target were hits.

What was measured:
Test in all cases: log2 fold change, soluble protein after heating vs DMSO (PISA); higher = thermal stabilisation; K562 cells, 10 uM, 30 min; active = over 0.2 and 3.5 SD of the protein, either way, in both replicates (recomputed)
[1] = compound: NC(=O)Nc1cc(-c2cccc(F)c2)sc1C(=O)N[C@H]1CCCNC1
In short: (§1)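 Thermal stability values are relative to control samples and come from duplicates. They are expressed as log2 fold changes. For measurement, K562 cells (2×10^6 cells/mL) received 10 μM compound for 30 min, and aliquots were heated for 3 min over 48°C-58°C, pooled, and extracted at 4°C in PBS with 0.5% NP-40. Soluble protein, the supernatant after 21,000xg for 90 min, was quantified by TMTpro 16plex LC-MS/MS with equalised channel sums.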

[2] = compound: NC(=O)c1cnc(N[C@@H]2CCCC[C@@H]2N)nc1Nc1cccc(-n2nccn2)c1
In short: as §1

[3] = compound: NC1(c2ccc(-c3nc4ccn5c(=O)[nH]nc5c4cc3-c3ccccc3)cc2)CCC1
In short: as §1

[4] = compound: NCC(=O)Nc1ccc(-n2nc(C(F)(F)F)cc2-c2ccc3c(ccc4ccccc43)c2)cc1
In short: as §1

entinostat = compound: Nc1ccccc1NC(=O)c1ccc(CNC(=O)OCc2cccnc2)cc1 [entinostat]
In short: as §1

vorinostat = compound: O=C(CCCCCCC(=O)Nc1ccccc1)NO [vorinostat]
In short: as §1

citarinostat = compound: O=C(CCCCCCNC(=O)c1cnc(N(c2ccccc2)c2ccccc2Cl)nc1)NO [citarinostat]
In short: as §1

silmitasertib = compound: O=C(O)c1ccc2c(c1)nc(Nc1cccc(Cl)c1)c1ccncc12 [silmitasertib]
In short: as §1

[5] = compound: O=C1NC(=O)C(c2cnc3ccccn23)=C1c1cn2c3c(cc(F)cc13)CN(C(=O)N1CCCCC1)CC2
In short: as §1

[6] = compound: c1cc(OCCN2CCCCC2)cc(-c2n[nH]c3ccc(-c4nnc[nH]4)cc23)c1
In short: as §1

entospletinib = compound: c1cn2cc(-c3ccc4cn[nH]c4c3)nc(Nc3ccc(N4CCOCC4)cc3)c2n1 [entospletinib]
In short: as §1

Measured: log2 fold change

GALNT11 (UniProt Q8NCW6)
inactive: [1] 0.001 | [2] -0.119 | [3] -0.224 | [4] -0.023 | entinostat -0.012 | vorinostat 0.01 | citarinostat 0.079 | silmitasertib 0.027 | [5] -0.021 | [6] 0.002 | entospletinib -0.159

HSPA8 (UniProt E9PN89)
inactive: [1] -0.317 | [2] -0.283 | [3] -0.172 | [4] -0.372 | entinostat -0.135 | vorinostat -0.057 | citarinostat -0.304 | silmitasertib 0.365 | [5] -0.102 | [6] -0.394 | entospletinib 0.099

ICMT (UniProt O60725)
inactive: [1] 0.031 | [2] -0.153 | [3] -0.233 | [4] -0.079 | entinostat 0.007 | citarinostat -0.034 | silmitasertib 0.022 | [5] -0.013 | [6] -0.016 | entospletinib 0.303

FBXO6 (UniProt Q9NRD1)
active: [3] 0.366
inactive: [1] -0.009 | [2] 0.034 | [4] 0.028 | entinostat 0.013 | vorinostat 0.074 | citarinostat 0.075 | silmitasertib 0.012 | [5] -0.017 | [6] 0.026 | entospletinib -0.055

FERMT3 (UniProt Q86UX7)
Chain of UniProt Q86UX7 (Q86UX7 whole entry, looked up): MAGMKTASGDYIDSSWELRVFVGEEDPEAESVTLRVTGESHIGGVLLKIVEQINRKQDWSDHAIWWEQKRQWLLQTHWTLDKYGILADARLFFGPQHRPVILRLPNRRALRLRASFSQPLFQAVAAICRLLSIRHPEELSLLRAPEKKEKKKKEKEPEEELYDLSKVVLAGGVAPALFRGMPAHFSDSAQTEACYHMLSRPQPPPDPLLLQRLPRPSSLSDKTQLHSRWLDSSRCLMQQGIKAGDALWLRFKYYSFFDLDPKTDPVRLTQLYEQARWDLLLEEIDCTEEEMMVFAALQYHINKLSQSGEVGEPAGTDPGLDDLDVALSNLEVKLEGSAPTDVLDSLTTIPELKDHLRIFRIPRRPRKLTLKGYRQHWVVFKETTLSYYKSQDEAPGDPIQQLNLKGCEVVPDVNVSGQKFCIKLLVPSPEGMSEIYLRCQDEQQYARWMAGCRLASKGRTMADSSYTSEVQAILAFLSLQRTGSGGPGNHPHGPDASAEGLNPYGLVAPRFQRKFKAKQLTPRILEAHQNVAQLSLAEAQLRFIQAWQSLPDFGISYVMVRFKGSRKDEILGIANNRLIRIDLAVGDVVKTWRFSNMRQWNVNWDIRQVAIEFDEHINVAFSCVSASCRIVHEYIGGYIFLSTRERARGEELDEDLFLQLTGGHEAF
inactive: [1] -0.055 | [2] -0.107 | [3] -0.106 | [4] -0.065 | entinostat 0.032 | vorinostat 0.026 | citarinostat 0.067 | silmitasertib -0.001 | [5] -0.048 | [6] -0.02 | entospletinib -0.005

GGA2 (UniProt Q9UJY4)
inactive: [1] 0.02 | [2] -0.02 | [3] -0.208 | [4] 0.01 | entinostat 0.032 | citarinostat 0.042 | silmitasertib 0.033 | [5] 0.152 | [6] -0.034 | entospletinib -0.117

GCLM (UniProt P48507)
inactive: [1] -0.028 | [2] 0.073 | [3] -0.088 | [4] -0.075 | entinostat 0.093 | vorinostat 0.051 | citarinostat 0.074 | silmitasertib 0.077 | [5] -0.022 | [6] -0.004 | entospletinib 0.012

HNRNPC isoform 2 (UniProt P07910)
Chain of UniProt P07910 (P07910 whole entry, looked up): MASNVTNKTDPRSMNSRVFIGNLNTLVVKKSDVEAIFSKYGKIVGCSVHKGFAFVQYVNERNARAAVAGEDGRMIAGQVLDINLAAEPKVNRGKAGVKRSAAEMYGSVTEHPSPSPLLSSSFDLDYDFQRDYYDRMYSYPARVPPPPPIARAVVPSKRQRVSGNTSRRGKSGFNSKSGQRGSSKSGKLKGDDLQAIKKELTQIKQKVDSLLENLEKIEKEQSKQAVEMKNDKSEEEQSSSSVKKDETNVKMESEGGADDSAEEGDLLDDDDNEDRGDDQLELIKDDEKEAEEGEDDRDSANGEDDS
inactive: [1] -0.032 | [2] -0.049 | [3] 0.568 | [4] -0.037 | entinostat 0.148 | vorinostat -0.041 | citarinostat -0.062 | silmitasertib 0.199 | [5] 0.104 | [6] -0.252 | entospletinib 0.274

HNRNPH2 (UniProt P55795)
inactive: [1] -0.073 | [2] -0.03 | [3] -0.124 | [4] -0.077 | entinostat 0.016 | vorinostat 0.114 | citarinostat 0.06 | silmitasertib 0.031 | [5] -0.007 | [6] -0.086 | entospletinib 0.009

HBZ (UniProt P02008)
Chain of UniProt P02008 (P02008 whole entry, looked up): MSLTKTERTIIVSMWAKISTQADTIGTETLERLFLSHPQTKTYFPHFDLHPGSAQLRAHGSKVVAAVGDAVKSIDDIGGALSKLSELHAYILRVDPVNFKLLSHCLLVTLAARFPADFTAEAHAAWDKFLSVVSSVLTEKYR
inactive: [1] 0.03 | [2] -0.042 | [3] 0 | [4] 0.026 | entinostat 0.059 | vorinostat -0.022 | citarinostat 0.027 | silmitasertib -0.019 | [5] -0.055 | [6] -0.018 | entospletinib 0.009

GOPC (UniProt Q9HD26)
inactive: [1] -0.055 | [2] -0.011 | [3] 0.15 | [4] -0.002 | entinostat -0.092 | vorinostat -0.038 | silmitasertib 0.029 | [5] 0.265

GABARAPL2 (UniProt P60520)
Chain of UniProt P60520 (P60520 whole entry, looked up): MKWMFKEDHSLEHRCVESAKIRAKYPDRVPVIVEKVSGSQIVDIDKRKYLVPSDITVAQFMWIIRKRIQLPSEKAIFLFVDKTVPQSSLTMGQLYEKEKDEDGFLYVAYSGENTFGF
inactive: [1] -0.036 | [2] -0.088 | [3] -0.145 | [4] -0.079 | entinostat -0.011 | vorinostat 0.063 | citarinostat 0.041 | silmitasertib -0.049 | [5] -0.048 | [6] 0.015 | entospletinib -0.032

GNAI3 (UniProt P08754)
Chain of UniProt P08754 (P08754 whole entry, looked up): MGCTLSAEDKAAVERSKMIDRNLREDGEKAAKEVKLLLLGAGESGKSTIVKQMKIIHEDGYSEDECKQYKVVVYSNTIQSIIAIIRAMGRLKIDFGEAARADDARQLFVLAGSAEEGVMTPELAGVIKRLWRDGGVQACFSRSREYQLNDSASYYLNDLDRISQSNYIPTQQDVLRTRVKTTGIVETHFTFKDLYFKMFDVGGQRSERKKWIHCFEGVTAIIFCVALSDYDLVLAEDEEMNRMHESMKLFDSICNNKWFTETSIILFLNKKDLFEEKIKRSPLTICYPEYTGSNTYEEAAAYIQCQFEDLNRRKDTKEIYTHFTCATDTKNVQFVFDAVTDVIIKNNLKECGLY
inactive: [1] -0.016 | [2] 0.022 | [3] -0.046 | [4] 0.003 | entinostat -0.04 | vorinostat -0.016 | citarinostat -0.018 | silmitasertib 0.052 | [5] -0.027 | [6] -0.076 | entospletinib 0.038

GPD1 (UniProt P21695)
Chain of UniProt P21695 (P21695 whole entry, looked up): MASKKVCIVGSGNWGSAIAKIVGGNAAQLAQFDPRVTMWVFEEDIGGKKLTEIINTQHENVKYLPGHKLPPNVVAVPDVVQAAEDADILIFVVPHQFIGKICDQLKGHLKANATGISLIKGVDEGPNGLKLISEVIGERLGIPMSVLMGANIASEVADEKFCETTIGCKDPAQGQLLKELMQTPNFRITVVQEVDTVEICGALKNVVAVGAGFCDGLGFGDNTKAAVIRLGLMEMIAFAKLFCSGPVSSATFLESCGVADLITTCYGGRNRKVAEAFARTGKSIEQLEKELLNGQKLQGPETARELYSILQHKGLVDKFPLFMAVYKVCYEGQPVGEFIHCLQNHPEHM
inactive: [1] 0.067 | [2] 0 | [3] 0.059 | [4] -0.067 | entinostat -0.068 | vorinostat -0.035 | silmitasertib -0.16 | [5] -0.157

HOMER1 (UniProt Q86YM7)
inactive: [1] 0.058 | [2] 0.007 | [3] -0.014 | [4] 0.032 | entinostat 0.049 | vorinostat 0.059 | citarinostat 0.013 | silmitasertib 0.119 | [5] 0.013 | [6] 0.024 | entospletinib 0.056

GPAT4 (UniProt Q86UL3)
Chain of UniProt Q86UL3 (Q86UL3 whole entry, looked up): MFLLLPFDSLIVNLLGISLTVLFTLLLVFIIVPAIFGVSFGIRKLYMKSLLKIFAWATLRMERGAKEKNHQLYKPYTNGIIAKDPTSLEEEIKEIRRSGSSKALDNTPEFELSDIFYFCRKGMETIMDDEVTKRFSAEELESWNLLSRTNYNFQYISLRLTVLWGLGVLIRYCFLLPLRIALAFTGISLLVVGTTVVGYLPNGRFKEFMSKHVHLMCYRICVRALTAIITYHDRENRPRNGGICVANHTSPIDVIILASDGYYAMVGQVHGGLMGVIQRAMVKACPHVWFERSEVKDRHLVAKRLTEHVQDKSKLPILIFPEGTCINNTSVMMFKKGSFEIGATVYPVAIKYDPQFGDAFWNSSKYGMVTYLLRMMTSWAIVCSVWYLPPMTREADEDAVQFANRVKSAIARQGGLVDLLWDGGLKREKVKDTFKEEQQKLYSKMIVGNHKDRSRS
inactive: [1] -0.031 | [2] 0.002 | [3] -0.012 | [4] -0.028 | entinostat -0.107 | vorinostat -0.017 | citarinostat 0.004 | silmitasertib -0.005 | [5] -0.077 | [6] -0.068 | entospletinib 0.055

GSTO1 (UniProt P78417)
Chain of UniProt P78417 (P78417 whole entry, looked up): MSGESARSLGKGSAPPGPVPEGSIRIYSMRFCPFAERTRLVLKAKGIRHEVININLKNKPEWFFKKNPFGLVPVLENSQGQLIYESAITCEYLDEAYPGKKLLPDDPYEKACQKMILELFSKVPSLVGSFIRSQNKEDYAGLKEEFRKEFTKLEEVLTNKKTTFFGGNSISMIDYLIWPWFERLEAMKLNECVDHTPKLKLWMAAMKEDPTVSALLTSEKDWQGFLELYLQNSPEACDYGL
inactive: [1] -0.015 | [2] -0.002 | [3] 0.022 | [4] 0.001 | entinostat -0.022 | vorinostat 0.058 | citarinostat 0.039 | silmitasertib -0.047 | [5] 0.018 | [6] -0.022 | entospletinib -0.046

HIP1R (UniProt O75146)
inactive: [1] -0.032 | [2] -0.001 | [3] -0.138 | [4] 0.014 | entinostat 0.027 | vorinostat 0.069 | citarinostat 0.022 | silmitasertib 0 | [5] -0.024 | [6] -0.005 | entospletinib -0.029

FIBP (UniProt O43427)
Chain of UniProt O43427 (O43427 whole entry, looked up): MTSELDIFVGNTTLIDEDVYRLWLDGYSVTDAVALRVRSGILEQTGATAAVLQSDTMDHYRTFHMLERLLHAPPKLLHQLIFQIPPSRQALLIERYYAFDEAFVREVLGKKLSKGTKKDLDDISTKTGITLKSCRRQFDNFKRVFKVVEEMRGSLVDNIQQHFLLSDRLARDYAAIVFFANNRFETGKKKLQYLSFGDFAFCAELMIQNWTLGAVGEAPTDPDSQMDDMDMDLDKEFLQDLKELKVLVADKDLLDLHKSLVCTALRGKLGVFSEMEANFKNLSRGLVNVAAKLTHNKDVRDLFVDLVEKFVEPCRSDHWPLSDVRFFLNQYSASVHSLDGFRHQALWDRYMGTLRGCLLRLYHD
inactive: [1] -0.018 | [2] 0.023 | [3] 0.011 | [4] -0.117 | entinostat -0.005 | vorinostat -0.067 | citarinostat 0.297 | silmitasertib -0.05 | [5] -0.031 | [6] -0.106 | entospletinib 0.455

GATD1 (UniProt Q8NB37)
Chain of UniProt Q8NB37 (Q8NB37 whole entry, looked up): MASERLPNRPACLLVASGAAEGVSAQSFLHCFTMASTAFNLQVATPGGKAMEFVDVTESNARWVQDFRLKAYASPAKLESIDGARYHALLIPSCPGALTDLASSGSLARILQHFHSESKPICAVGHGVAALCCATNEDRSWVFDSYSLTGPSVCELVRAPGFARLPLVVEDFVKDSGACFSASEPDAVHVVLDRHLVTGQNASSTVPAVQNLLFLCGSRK
active: [5] -0.673
inactive: [1] 0.012 | [2] 0.028 | [3] -0.037 | [4] -0.013 | entinostat -0.084 | vorinostat -0.018 | citarinostat -0.031 | silmitasertib -0.025 | [6] -0.031 | entospletinib -0.021

FARS2 (UniProt O95363)
inactive: [1] -0.006 | [2] 0.003 | [3] -0.222 | [4] 0.012 | entinostat 0.028 | vorinostat 0.073 | citarinostat 0.022 | silmitasertib -0.027 | [5] -0.11 | [6] 0.005 | entospletinib 0.011

GNL1 (UniProt P36915)
Chain of UniProt P36915 (P36915 whole entry, looked up): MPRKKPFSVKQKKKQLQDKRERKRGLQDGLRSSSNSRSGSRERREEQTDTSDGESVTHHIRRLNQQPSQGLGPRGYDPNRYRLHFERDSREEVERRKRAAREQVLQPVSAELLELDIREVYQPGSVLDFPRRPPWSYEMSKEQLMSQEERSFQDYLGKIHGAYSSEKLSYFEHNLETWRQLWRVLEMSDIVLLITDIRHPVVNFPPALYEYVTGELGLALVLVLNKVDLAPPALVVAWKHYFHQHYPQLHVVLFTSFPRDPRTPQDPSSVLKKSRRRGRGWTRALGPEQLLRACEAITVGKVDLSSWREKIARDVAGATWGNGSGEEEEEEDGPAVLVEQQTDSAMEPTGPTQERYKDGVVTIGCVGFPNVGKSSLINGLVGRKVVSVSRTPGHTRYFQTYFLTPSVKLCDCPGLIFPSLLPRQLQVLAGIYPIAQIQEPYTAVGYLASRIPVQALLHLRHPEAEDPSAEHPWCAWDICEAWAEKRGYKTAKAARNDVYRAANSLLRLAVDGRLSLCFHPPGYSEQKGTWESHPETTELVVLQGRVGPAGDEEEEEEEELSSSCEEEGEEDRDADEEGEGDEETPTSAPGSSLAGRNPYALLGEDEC
inactive: [1] -0.045 | [2] -0.071 | [3] -0.114 | [4] -0.019 | entinostat 0.001 | vorinostat 0.008 | citarinostat 0.022 | silmitasertib -0.021 | [5] -0.005 | [6] -0.011 | entospletinib 0.028

HP1BP3 (UniProt Q5SSJ5)
Chain of UniProt Q5SSJ5 (Q5SSJ5 whole entry, looked up): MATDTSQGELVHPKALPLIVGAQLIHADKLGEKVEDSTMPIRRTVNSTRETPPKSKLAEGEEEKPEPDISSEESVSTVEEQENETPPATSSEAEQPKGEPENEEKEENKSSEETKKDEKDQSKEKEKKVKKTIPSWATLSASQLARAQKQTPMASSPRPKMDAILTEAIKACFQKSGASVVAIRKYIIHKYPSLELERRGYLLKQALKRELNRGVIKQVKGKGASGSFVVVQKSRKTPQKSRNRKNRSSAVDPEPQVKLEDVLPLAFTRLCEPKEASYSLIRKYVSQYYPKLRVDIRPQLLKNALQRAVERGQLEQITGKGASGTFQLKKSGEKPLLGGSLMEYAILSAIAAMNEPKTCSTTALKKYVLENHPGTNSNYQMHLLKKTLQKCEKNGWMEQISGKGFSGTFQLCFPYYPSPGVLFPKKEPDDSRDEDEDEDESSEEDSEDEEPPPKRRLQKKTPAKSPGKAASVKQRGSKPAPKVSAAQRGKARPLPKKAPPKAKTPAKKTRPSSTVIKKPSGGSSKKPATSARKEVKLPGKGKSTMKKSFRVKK
inactive: [1] 0.026 | [2] -0.057 | [3] 0.043 | [4] -0.034 | entinostat 0.025 | vorinostat 0.132 | citarinostat 0.113 | silmitasertib -0.048 | [5] 0.067 | [6] -0.023 | entospletinib 0.014

HDDC2 (UniProt Q7Z4H3)
Chain of UniProt Q7Z4H3 (Q7Z4H3 whole entry, looked up): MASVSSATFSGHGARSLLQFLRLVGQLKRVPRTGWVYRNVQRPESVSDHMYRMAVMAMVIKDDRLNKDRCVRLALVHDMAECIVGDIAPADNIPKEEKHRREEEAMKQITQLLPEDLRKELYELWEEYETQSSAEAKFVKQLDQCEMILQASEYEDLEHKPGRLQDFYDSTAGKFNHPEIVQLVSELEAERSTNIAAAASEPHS
inactive: [1] -0.013 | [2] 0.111 | [3] -0.005 | [4] 0.032 | entinostat -0.03 | vorinostat -0.036 | citarinostat 0.032 | silmitasertib -0.032 | [5] 0.029 | [6] -0.041 | entospletinib -0.001

GALNT2 (UniProt Q10471)
inactive: [1] 0 | [2] -0.042 | [3] -0.125 | [4] 0.002 | entinostat -0.018 | vorinostat 0.033 | citarinostat 0.064 | silmitasertib -0.021 | [5] -0.034 | [6] 0.005 | entospletinib -0.041

HHEX (UniProt Q03014)
Chain of UniProt Q03014 (Q03014 whole entry, looked up): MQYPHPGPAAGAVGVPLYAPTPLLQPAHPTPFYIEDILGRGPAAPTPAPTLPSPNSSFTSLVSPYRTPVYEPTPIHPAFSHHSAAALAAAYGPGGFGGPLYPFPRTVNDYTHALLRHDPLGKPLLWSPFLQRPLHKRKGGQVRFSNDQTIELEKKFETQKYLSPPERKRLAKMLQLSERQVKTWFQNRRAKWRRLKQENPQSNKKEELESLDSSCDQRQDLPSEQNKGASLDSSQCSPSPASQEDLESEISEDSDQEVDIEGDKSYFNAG
active: [4] 0.568
inactive: [1] 0.04 | [2] 0.084 | [3] -0.054 | entinostat 0.045 | vorinostat 0.012 | citarinostat 0.029 | silmitasertib -0.018 | [5] 0.006 | [6] -0.016 | entospletinib -0.076

IFRD1 (UniProt O00458)
inactive: [1] -0.035 | [2] -0.275 | [3] -0.058 | [4] -0.009 | entinostat -0.08 | vorinostat -0.25 | citarinostat -0.035 | silmitasertib 0.175 | [5] 0.022 | [6] -0.016 | entospletinib 0.243

HBZ, A0A494C057
inactive: [3] -0.022 | citarinostat -0.197 | silmitasertib 0.005 | [6] 0.876 | entospletinib -0.048

HNRNPK isoform 3 (UniProt P61978)
inactive: [1] -0.06 | [3] 0.052 | [4] -0.182 | entinostat 0.023 | vorinostat 0.035 | citarinostat -0.009 | silmitasertib 0.028 | [5] 0.159 | [6] -0.102 | entospletinib 0.003
